# Test results reported in PMC5540273 (PLoS ONE, 2017).
# Key:
# Settings in all cases: concentration: 1 μM,replicates: in singlicate; n = 1
# CSNK1G1 = tested on: CSNK1G1
# CSNK1G2 = tested on: CSNK1G2
# CSNK1G3 = tested on: CSNK1G3
# CSNK2A1 = tested on: CSNK2A1
# CSNK2A2 = tested on: CSNK2A2
# CTK = tested on: T1, CTK
# T1 construct: gene MATK
# DAPK1 = tested on: DAPK1
# DAPK2 = tested on: DAPK2
# DAPK3 = tested on: DAPK3
# DCAMKL1 = tested on: T2, DCAMKL1
# T2 construct: gene DCLK1
# DCAMKL2 = tested on: T3, DCAMKL2
# T3 construct: gene DCLK2
# DCAMKL3 = tested on: T4, DCAMKL3
# T4 construct: gene DCLK3
# DDR1 = tested on: DDR1
# DDR2 = tested on: DDR2
# DLK = tested on: T5, DLK
# T5 construct: gene MAP3K12
# DMPK2 = tested on: T6, DMPK2
# T6 construct: gene CDC42BPG
# DMPK = tested on: DMPK
# DRAK1 = tested on: T7, DRAK1
# T7 construct: gene STK17A
# DRAK2 = tested on: T8, DRAK2
# T8 construct: gene STK17B
# DYRK1A = tested on: DYRK1A
# 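Further: KINOMEscan kinase panel screen.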
Structure (SMILES),%Inh (CSNK1G1),%Inh (CSNK1G2),%Inh (CSNK1G3),%Inh (CSNK2A1),%Inh (CSNK2A2),%Inh (CTK),%Inh (DAPK1),%Inh (DAPK2),%Inh (DAPK3),%Inh (DCAMKL1),%Inh (DCAMKL2),%Inh (DCAMKL3),%Inh (DDR1),%Inh (DDR2),%Inh (DLK),%Inh (DMPK2),%Inh (DMPK),%Inh (DRAK1),%Inh (DRAK2),%Inh (DYRK1A)
CC(C)Nc1cc(-c2ccc3c(N)n[nH]c3c2)nc(N)n1 [GSK2221681],0%,2%,19%,13%,28%,0%,30%,42%,51%,7%,20%,51%,0%,0%,28%,0%,0%,99%,0%,50%
Cc1ccc2c(-c3ccncc3)c(-c3ccc(F)cc3)nn2c1.Cl [GW461484],30%,27%,27%,0%,0%,0%,0%,7%,5%,0%,0%,0%,76%,80%,29%,77%,11%,0%,0%,0%
COc1ccc(C[C@@H](CN)NC(=O)c2cc(Br)c(-c3ccnc4[nH]ccc34)s2)cc1.Cl.Cl [GSK1389063],33%,79%,73%,57%,64%,2%,26%,13%,18%,64%,38%,86%,2%,26%,10%,99.4%,28%,44%,0%,97.6%
CCN(CC)CCCCNc1ncc2cc(-c3c(Cl)cccc3Cl)c(NC(=O)NC(C)(C)C)nc2n1,10%,0%,0%,1%,12%,15%,0%,0%,0%,11%,0%,14%,99.7%,100%,86%,0%,4%,0%,5%,0%
CC(C)N1C(=O)Cc2cc(Nc3ncc(C(F)(F)F)c(NCc4cccc(S(C)(=O)=O)c4)n3)ccc21,0%,19%,0%,55%,82%,64%,22%,20%,20%,30%,0%,34%,–,0%,0%,0%,0%,74%,82%,2%
O=C(NCCNc1ccnc(NCc2ccc(F)cc2)n1)c1cc2ccccc2s1 [GSK1379944],32%,98.8%,9%,0%,66%,0%,0%,0%,81%,1%,0%,4%,–,0%,0%,0%,0%,0%,0%,30%
C=CC(=O)Nc1cc2c(Nc3ccc(F)c(Cl)c3)ncnc2cc1OCCCN1CCOCC1 [GW781483],0%,1%,99.8%,27%,16%,4%,0%,0%,0%,15%,1%,10%,71%,44%,0%,6%,20%,2%,5%,11%
Cc1n[nH]c2ccc(-c3cc(OC[C@@H](N)Cc4ccccc4)cnc3-c3ccoc3)cc12.O=C(O)C(F)(F)F.O=C(O)C(F)(F)F [GSK507358],71%,90.6%,91.7%,10%,8%,0%,0%,0%,13%,0%,0%,0%,0%,0%,15%,50%,92.8%,0%,0%,29%
Cl.Cl.NC[C@H](CC1CCCCC1)NC(=O)c1cc(Br)c(-c2ccnc3[nH]ccc23)s1 [GSK1581427],6%,26%,40%,55%,0%,0%,71%,12%,19%,16%,14%,0%,0%,0%,0%,98.3%,91.7%,14%,0%,55%
C[C@@H]1CCN(C(=O)CC#N)C[C@@H]1N(C)c1ncnc2[nH]ccc12,15%,0%,0%,0%,0%,0%,10%,0%,4%,0%,14%,99.1%,0%,0%,0%,0%,24%,11%,5%,0%
CNC(=O)c1ccccc1Sc1ccc2c(/C=C/c3ccccn3)n[nH]c2c1,0%,18%,0%,0%,0%,8%,0%,0%,0%,31%,14%,76%,18%,14%,41%,6%,0%,76%,0%,0%
CN(C)CC(O)COc1ccc(Nc2nccc(-c3cnn4nc(N5CCOCC5)ccc34)n2)cc1 (stereo not drawn) [GW767488],16%,50%,10%,97.1%,98.7%,1%,59%,46%,68%,72%,61%,64%,0%,0%,61%,17%,20%,99.7%,93.1%,73%
CN(C)CCOc1ccc(-c2cc(-c3c[nH]nc3-c3ccccn3)ccn2)cc1 [GW835314],14%,9%,65%,0%,3%,48%,13%,0%,0%,0%,1%,1%,0%,0%,8%,0%,0%,18%,9%,1%
Cc1cc2cn[nH]c2cc1-c1cccc2c(N)c(C(N)=O)nnc12,12%,13%,12%,19%,5%,80%,9%,3%,32%,71%,37%,98.8%,0%,0%,98.8%,7%,0%,47%,27%,13%
Cl.Cl.NC[C@H](Cc1ccc(C(F)(F)F)cc1)NC(=O)c1cc(Br)c(-c2ccnc3[nH]ccc23)s1 [GSK1487252],0%,8%,24%,0%,14%,0%,0%,0%,6%,17%,0%,75%,8%,0%,8%,64%,0%,18%,0%,35%
CCN(CC)CCOc1ccc(Nc2ncc3cc(-c4c(Cl)cccc4Cl)c(=O)n(C)c3n2)cc1 [SB-601273],38%,0%,12%,6%,9%,27%,12%,0%,10%,24%,41%,0%,100%,100%,96.4%,95.4%,24%,43%,21%,0%
Cc1ccc(-n2nc(C(C)(C)C)cc2NC(=O)Nc2ccc(OCCN3CCOCC3)c3ccccc23)cc1 [GW839464],1%,0%,19%,0%,4%,0%,4%,1%,20%,21%,0%,34%,–,–,7%,40%,4%,0%,11%,0%
O=C(NCCCN1CCOC1=O)c1cnc(NCc2cc(Cl)ccc2Cl)nc1NC1CCCC1,0%,3%,0%,16%,23%,0%,3%,7%,12%,28%,1%,18%,0%,11%,37%,0%,0%,0%,0%,0%
C[C@H]1Oc2cc(cnc2N)-c2c(nn(C)c2C#N)CN(C)C(=O)c2ccc(F)cc21,0%,27%,10%,0%,0%,0%,0%,83%,16%,88%,91.8%,15%,–,3%,2%,0%,0%,2%,0%,0%
